Screening results from PubChem.
MIN6 prolif: MIN6 beta-cell proliferation induction | MIN6 cells proliferation, ATPlite luminescence, 48 h; cells starved in 0.2% serum; 100% = growth in 10% serum | proliferation, % at 10 µM | actives 0.29% (n = 330,000);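 active = compounds whose signal lies at least 3.5 SD above the mean of all wells on their plate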;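 also: 0% = DMSO-treated cells in low-serum medium and 100% = 10% serum control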
pCIP destab: lowers stability of the mouse p/CIP coactivator protein; Q05BA5; F442A p/CIP-EGFP cells, EGFP fluorescence, 16 h; decrease of EGFP signal, % at 10 µM; actives 0.01% (n = 290,000); AID 1984;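 active = EGFP signal decrease of at least 30% at 10 µM or well 3 SD below plate mean, unless failing retest; inactive = the rest, including hits failing retest or dose response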
GRIN3A LBD mod: modulates the human NR3A ligand-binding domain. NR3A LBD differential scanning fluorimetry, Tm shift; 0% = protein alone, 100% = glycine-bound protein. Tm shift relative to glycine control, % at 25 µM. actives 2.5% (n = 340,000);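 active = melting temperature shift of at least 10% of the positive control shift, at one fixed dose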
FAS TE block: FAS thioesterase (human) inhibition; P49327; recombinant FAS-TE, OMFH fluorogenic substrate, fluorescence endpoint; inhibition, % at 15 µM; actives 0.67% (n = 360,000);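 active = compounds whose normalised, plate-corrected inhibition of enzyme fluorescence in the single-dose primary screen is 50% or more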;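 also: 0% = DMSO with enzyme and 100% = substrate without enzyme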
MPTP inh: blocks calcium-induced mitochondrial swelling; isolated mouse mitochondria, Ca2+ swelling absorbance, 30 min; inhibition, % at 10 µM; actives 1.4% (n = 360,000);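 active = inhibition of 50% or more, scaled per plate between neutral and stimulator controls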;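 also: 0% = DMSO wells given calcium and 100% = 1 mM EGTA wells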
MPTP counter: mitochondrial membrane potential, counter-screen | inhibition, % at 10 µM | shares compounds with MPTP inh | actives 78% (n = 5,000) | isolated mitochondria, Rhodamine 123 fluorescence | AID 624504; in the data active = inhibition above about 22%;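 also: 0% = DMSO vehicle and 100% = positive control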
MPTP swell DR: dose response confirmation of mitochondrial permeability transition pore inhibitors; shares compounds with MPTP inh; isolated mitochondria swelling, absorbance; IC50, µM; actives 58% (n = 780); AID 651561; in the data active = IC50 below about 20 µM
MPTP cs DR: counter-screen for mitochondrial permeability transition pore inhibitors, dose response; shares compounds with MPTP inh; isolated mitochondria counterscreen, fluorescence read-out; IC50, µM; actives 49% (n = 780); AID 651564; in the data active = IC50 below about 80 µM
* hit, by the source's call. Sampled rows, rich in hits. Any-hit rate of the full collection: about 4.1%.

Results for COc1cc(NC(=O)c2ccccc2)ccc1NC(=O)c1cc2ccccc2o1 ?
MIN6 prolif: -2.8; pCIP destab: -7.4; GRIN3A LBD mod: 1.6; FAS TE block: 2.8; MPTP inh: 0.6

How did Cc1ccc(CC(=O)Nc2ncc([N+](=O)[O-])s2)cc1 do in these assays?
MIN6 prolif: -1.7; pCIP destab: -12.5; GRIN3A LBD mod: -20.5; FAS TE block: 2.0; MPTP inh: 65.8*; MPTP counter: 89.9*

What do the screens show for `COc1ccc(NC(=O)CN(C)C(=O)/C=C/c2cn(-c3ccccc3)nc2-c2ccc(C)cc2)cc1`?
MIN6 prolif: -5.7; GRIN3A LBD mod: 6.5; FAS TE block: 24.2; MPTP inh: -1.9

What do the screens show for `CC(c1ccccc1)c1nnc(NC(=O)Nc2ccccc2F)s1` (stereo not given)?
MIN6 prolif: -3.1; pCIP destab: -6.8; GRIN3A LBD mod: -0.5; FAS TE block: 4.5; MPTP inh: -0.8

Results for CCCC[C@@H]1CC2=C(C(=O)OC(C)(C)O2)[C@@H](c2ccc(Cl)cc2)O1 ?
FAS TE block: 24.2; MPTP inh: 1.8

What do the screens show for `NCCOc1ccccc1Cc1ccccc1`?
MIN6 prolif: -0.1; pCIP destab: -13.7; GRIN3A LBD mod: 2.3; FAS TE block: -15.7; MPTP inh: 68.7*; MPTP counter: -5.6; MPTP swell DR: 6.66*; MPTP cs DR: >80

Results for COc1cccc(NC(=O)CN(C)C(=O)c2cccc(S(=O)(=O)N3CC4(C)CC3CC(C)(C)C4)c2)c1 (stereo not given) ?
MIN6 prolif: -4.5; GRIN3A LBD mod: -8.6; FAS TE block: 13.9; MPTP inh: 1.1

How did Cc1nc2nc(C)n(CCN3CCOCC3)c(=O)c2c(-c2cccc([N+](=O)[O-])c2)c1C(=O)CCCCCCCCCCN1CCC(c2ccccc2)(c2ccccc2)CC1 do in these assays?
GRIN3A LBD mod: -7.7; FAS TE block: 21.9; MPTP inh: 59.4*; MPTP counter: 107.2*

What do the screens show for `CCOC(=O)c1csc(NC(=O)Nc2cccc(Cl)c2)n1`?
MIN6 prolif: 0.0; pCIP destab: -3.5; GRIN3A LBD mod: 0.0; FAS TE block: -6.0; MPTP inh: 96.6*; MPTP counter: 84.2*

Results for O=C(Cc1ccc(Br)cc1)NCCc1ccc(Cl)cc1Cl ?
MIN6 prolif: -4.3; pCIP destab: -5.7; GRIN3A LBD mod: 0.2; FAS TE block: 19.2; MPTP inh: 50.2*; MPTP counter: 68.0*

How did Fc1ccc(CN2CCN3CCCC3C2C2CCCCC2)cc1F (stereo not given) do in these assays?
MIN6 prolif: -2.5; pCIP destab: -14.2; GRIN3A LBD mod: 1.0; FAS TE block: -0.6; MPTP inh: 56.2*; MPTP counter: -12.5; MPTP swell DR: 16.3*; MPTP cs DR: >80

How did Cc1c(C(=O)Nc2nonc2-c2ccc(F)cc2)oc2ccc(F)cc12 do in these assays?
MIN6 prolif: -6.9; pCIP destab: -6.2; GRIN3A LBD mod: 5.9; FAS TE block: 24.4; MPTP inh: 80.7*; MPTP counter: 84.2*

How did COc1ccccc1NS(=O)(=O)c1ccc(N/N=C(\C)C(C)C)c([N+](=O)[O-])c1 do in these assays?
MIN6 prolif: 0.0; pCIP destab: -4.4; GRIN3A LBD mod: -8.5; FAS TE block: 32.2; MPTP inh: 76.0*; MPTP counter: 55.2*

Results for Cn1cnc2c(cnn2C)c1=O ?
GRIN3A LBD mod: -8.7; FAS TE block: -9.7; MPTP inh: -0.6

How did COc1ccc(S(=O)(=O)Nc2ccccc2C(=O)Nc2nc(-c3ccc(F)cc3)cs2)cc1OC do in these assays?
MIN6 prolif: 0.0; pCIP destab: -8.3; GRIN3A LBD mod: 26.1*; FAS TE block: 36.4; MPTP inh: 96.6*; MPTP counter: 42.3*

How did Cc1cc(C)n2c3c(c(C#N)c2n1)CCCC3 do in these assays?
MIN6 prolif: -1.5; pCIP destab: 0.3; GRIN3A LBD mod: -4.1; FAS TE block: 0.2; MPTP inh: 0.4

What do the screens show for `O=C(c1cc(COc2ccc3ncccc3c2)on1)N1CCCC1`?
MIN6 prolif: -5.7; pCIP destab: -31.1; GRIN3A LBD mod: 7.4; FAS TE block: -3.2; MPTP inh: 52.2*; MPTP counter: 69.9*
